# Laboratory results as given in the supplement of paper PMC10849652.
# The full data set covers some 7,900 targets. This sample favours those with a hit. About 0.6% of all pairs of compound and target were hits. A number with no mark means an inactive call.
# Columns and labels:
# Test in all cases: log2 fold change, soluble protein after heating vs DMSO (PISA); higher = thermal stabilisation; K562 cells, 10 uM, 30 min; active = over 0.2 and 3.5 SD of the protein, either way, in both replicates (recomputed)
# [1] = compound: CN1CCN(CCOc2cc(OC3CCOCC3)c3c(Nc4c(Cl)ccc5c4OCO5)ncnc3c2)CC1 [saracatinib]
# Outline: (§1)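 Quantification of soluble protein used TMTpro 16plex LC-MS/MS, with channel sums equalised. Samples were the supernatant after 21,000xg for 90 min of pooled aliquots from K562 cells (2×10^6 cells/mL) treated with 10 μM compound for 30 min, heated for 3 min over 48°C-58°C, and extracted in PBS with 0.5% NP-40 at 4°C. Values, from duplicates, describe thermal stability against control samples on a log2 fold-change scale.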
# [2] = compound: CN1CCN(c2nc(C3=C(c4c[nH]c5ccccc45)C(=O)NC3=O)c3ccccc3n2)CC1 [sotrastaurin]
# Outline: as §1
# [3] = compound: CN1CC[C@H](c2c(O)cc(O)c3c(=O)cc(-c4ccccc4Cl)oc23)[C@H](O)C1 [alvocidib]
# Outline: as §1
# [4] = compound: CN1CCc2c(c3ccccc3n2Cc2ccc(C(=O)NO)cc2)C1 [Tubastatin A]
# Outline: as §1
# [5] = compound: CNC(=O)C1=CC=CC=C1NC2=NC(=NC=C2Cl)NC3=C(C=C(C=C3)N4CCOCC4)OC
# Outline: as §1
# [6] = compound: CNC(=O)c1ccc(Nc2ncc(C(F)(F)F)c(NCc3nccnc3N(C)S(C)(=O)=O)n2)cc1 [defactinib]
# Outline: as §1
# [7] = compound: CNCc1ccc(-c2[nH]c3cc(F)cc4c3c2CCNC4=O)cc1 [rucaparib]
# Outline: as §1
# [8] = compound: CNc1nc(-c2ccc3c(N)n[nH]c3c2)cc(N2C[C@@H](C(=O)NC3CCCCC3)CC[C@H]2C)n1
# Outline: as §1
# [9] = compound: COC(=O)N[C@@H](C)CNc1nccc(-c2cn(C(C)C)nc2-c2cc(Cl)cc(NS(C)(=O)=O)c2F)n1 [encorafenib]
# Outline: as §1
# [10] = compound: COC(=O)[C@H](CCSC)NC(=O)C1=C(C=C(C=C1)NC[C@H](CS)N)C2=CC=CC=C2
# Outline: as §1
# [11] = compound: COC1=CC=C(C=C1)CN2C=CC3=C2C=C(C=C3)C(=O)NO
# Outline: as §1
# [12] = compound: CON(C)C(=O)N1N=C(c2cc(F)ccc2F)S[C@@]1(CCCN)c1ccccc1 [filanesib]
# Outline: as §1
# [13] = compound: CO[C@H]1C[C@@H]2CC[C@@H](C)[C@@](O)(O2)C(=O)C(=O)N2CCCC[C@H]2C(=O)O[C@H]([C@H](C)C[C@@H]2CC[C@H](n3cnnn3)[C@H](OC)C2)CC(=O)[C@H](C)/C=C(\C)[C@@H](O)[C@@H](OC)C(=O)[C@H](C)C[C@H](C)/C=C/C=C/C=C/1C [zotarolimus]
# Outline: as §1
# [14] = compound: COc1cc(C(=O)O)ccc1NC(=O)[C@@H]1N[C@@H](CC(C)(C)C)[C@](C#N)(c2ccc(Cl)cc2F)[C@H]1c1cccc(Cl)c1F [idasanutlin]
# Outline: as §1
# [15] = compound: COc1cc(Nc2ncc3c(n2)-c2ccc(Cl)cc2C(c2c(F)cccc2OC)=NC3)ccc1C(=O)O [alisertib]
# Outline: as §1
# [16] = compound: COc1cc2nc(-c3cc(F)ccc3O)nc(N[C@@H]3CNC[C@H]3C(C)(C)O)c2cc1OC
# Outline: as §1
# [17] = compound: COc1cc2ncnc(Nc3ccc(F)c(Cl)c3)c2cc1OCCCN1CCOCC1 [gefitinib]
# Outline: as §1
# [18] = compound: COc1cccc2cc(-c3nc([C@H]4CC[C@H](C(=O)O)CC4)n4ncnc(N)c34)[nH]c12
# Outline: as §1
# [19] = compound: CS(=O)(=O)CCNCc1ccc(-c2ccc3ncnc(Nc4ccc(OCc5cccc(F)c5)c(Cl)c4)c3c2)o1 [lapatinib]
# Outline: as §1
# [20] = compound: CS(=O)(=O)N1CCN(Cc2cc3nc(-c4cccc5[nH]ncc45)nc(N4CCOCC4)c3s2)CC1 [pictilisib]
# Outline: as §1
# Sequence of UniProt O00124 (O00124 whole entry, looked up): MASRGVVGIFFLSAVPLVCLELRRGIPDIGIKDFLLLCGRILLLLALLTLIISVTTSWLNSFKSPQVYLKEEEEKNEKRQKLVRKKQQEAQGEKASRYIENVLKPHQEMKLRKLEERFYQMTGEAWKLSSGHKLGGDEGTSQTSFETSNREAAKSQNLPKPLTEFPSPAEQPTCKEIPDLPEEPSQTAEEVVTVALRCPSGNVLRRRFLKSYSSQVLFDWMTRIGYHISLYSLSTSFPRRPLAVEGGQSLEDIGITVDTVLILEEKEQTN
# Sequence of UniProt Q15906 (Q15906 whole entry, looked up): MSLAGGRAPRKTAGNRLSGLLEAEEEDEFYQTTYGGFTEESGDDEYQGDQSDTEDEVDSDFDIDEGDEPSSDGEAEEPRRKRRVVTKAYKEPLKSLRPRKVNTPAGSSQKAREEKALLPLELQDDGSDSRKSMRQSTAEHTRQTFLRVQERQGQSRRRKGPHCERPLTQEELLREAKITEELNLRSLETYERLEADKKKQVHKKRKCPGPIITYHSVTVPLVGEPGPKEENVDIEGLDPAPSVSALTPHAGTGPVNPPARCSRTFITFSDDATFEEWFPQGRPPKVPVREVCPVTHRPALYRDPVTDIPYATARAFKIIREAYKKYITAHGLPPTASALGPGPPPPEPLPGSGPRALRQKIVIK
# Sequence of UniProt O75691 (O75691 whole entry, looked up): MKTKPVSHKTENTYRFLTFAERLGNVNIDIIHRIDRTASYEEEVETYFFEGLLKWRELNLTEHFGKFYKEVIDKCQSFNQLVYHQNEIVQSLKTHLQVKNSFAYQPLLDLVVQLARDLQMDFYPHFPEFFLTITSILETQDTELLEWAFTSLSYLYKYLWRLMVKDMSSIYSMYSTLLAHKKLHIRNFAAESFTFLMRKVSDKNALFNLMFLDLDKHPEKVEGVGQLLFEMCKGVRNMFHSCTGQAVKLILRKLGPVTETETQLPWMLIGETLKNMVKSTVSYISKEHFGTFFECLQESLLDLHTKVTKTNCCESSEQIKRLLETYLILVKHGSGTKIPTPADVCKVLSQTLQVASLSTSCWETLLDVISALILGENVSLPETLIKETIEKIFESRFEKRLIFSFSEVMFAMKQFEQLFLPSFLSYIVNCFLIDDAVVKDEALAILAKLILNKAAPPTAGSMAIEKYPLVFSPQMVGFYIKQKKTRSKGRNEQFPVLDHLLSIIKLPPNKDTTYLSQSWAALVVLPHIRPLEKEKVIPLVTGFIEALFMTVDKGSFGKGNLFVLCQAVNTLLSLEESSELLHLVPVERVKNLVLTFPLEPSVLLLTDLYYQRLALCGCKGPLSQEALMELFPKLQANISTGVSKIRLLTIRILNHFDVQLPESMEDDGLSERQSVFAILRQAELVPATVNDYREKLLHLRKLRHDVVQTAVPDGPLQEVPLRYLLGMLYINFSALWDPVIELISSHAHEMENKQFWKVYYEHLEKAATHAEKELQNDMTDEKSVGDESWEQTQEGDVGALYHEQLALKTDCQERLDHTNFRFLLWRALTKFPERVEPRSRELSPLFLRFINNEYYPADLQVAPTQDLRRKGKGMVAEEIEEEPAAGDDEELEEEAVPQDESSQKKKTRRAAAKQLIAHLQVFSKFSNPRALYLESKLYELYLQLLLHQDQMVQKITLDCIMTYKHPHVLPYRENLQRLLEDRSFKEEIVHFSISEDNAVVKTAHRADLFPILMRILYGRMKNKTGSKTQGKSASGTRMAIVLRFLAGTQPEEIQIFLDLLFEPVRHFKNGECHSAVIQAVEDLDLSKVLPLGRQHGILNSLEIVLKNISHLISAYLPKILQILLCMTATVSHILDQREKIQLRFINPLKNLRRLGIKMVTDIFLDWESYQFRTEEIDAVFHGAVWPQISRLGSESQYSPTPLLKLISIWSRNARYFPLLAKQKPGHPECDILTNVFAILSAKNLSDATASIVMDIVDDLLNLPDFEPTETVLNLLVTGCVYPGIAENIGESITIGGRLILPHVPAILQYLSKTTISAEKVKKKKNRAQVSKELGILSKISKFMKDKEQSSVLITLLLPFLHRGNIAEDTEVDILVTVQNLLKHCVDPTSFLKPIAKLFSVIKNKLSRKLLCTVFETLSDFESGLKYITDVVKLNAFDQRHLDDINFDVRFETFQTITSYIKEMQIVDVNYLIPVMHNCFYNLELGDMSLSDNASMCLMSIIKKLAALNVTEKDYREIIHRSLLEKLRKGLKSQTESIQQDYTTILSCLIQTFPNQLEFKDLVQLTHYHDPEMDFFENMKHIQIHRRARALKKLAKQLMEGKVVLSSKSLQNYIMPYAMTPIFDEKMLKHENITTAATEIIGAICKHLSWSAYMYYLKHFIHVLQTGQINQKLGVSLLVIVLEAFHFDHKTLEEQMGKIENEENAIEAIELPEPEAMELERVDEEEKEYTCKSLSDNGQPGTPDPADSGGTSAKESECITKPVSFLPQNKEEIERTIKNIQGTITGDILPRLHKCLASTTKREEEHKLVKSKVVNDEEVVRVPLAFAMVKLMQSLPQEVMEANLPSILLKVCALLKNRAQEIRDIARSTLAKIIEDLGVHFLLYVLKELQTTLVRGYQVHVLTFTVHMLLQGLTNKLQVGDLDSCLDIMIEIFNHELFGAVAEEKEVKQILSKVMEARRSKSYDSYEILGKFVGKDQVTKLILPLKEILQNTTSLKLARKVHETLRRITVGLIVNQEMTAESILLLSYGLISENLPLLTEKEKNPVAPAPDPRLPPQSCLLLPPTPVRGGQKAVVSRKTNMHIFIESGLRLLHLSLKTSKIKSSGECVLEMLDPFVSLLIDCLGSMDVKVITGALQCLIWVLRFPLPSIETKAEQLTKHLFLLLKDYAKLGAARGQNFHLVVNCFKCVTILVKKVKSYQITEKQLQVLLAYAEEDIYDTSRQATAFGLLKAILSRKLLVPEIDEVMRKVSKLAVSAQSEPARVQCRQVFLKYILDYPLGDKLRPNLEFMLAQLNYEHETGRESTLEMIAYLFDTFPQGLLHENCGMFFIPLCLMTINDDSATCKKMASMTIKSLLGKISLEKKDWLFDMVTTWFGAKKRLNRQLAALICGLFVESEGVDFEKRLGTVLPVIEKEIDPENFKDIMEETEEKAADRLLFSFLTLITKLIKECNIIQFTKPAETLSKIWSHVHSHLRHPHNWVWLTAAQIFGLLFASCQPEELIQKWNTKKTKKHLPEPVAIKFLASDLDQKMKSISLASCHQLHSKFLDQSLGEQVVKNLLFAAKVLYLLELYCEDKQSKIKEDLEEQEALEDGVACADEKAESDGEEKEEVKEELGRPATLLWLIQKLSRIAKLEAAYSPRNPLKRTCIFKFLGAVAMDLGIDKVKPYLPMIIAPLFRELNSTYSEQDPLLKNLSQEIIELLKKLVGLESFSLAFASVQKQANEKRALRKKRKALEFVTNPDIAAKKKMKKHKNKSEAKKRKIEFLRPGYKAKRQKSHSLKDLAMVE
# Sequence of UniProt Q9HCN3 (Q9HCN3 whole entry, looked up): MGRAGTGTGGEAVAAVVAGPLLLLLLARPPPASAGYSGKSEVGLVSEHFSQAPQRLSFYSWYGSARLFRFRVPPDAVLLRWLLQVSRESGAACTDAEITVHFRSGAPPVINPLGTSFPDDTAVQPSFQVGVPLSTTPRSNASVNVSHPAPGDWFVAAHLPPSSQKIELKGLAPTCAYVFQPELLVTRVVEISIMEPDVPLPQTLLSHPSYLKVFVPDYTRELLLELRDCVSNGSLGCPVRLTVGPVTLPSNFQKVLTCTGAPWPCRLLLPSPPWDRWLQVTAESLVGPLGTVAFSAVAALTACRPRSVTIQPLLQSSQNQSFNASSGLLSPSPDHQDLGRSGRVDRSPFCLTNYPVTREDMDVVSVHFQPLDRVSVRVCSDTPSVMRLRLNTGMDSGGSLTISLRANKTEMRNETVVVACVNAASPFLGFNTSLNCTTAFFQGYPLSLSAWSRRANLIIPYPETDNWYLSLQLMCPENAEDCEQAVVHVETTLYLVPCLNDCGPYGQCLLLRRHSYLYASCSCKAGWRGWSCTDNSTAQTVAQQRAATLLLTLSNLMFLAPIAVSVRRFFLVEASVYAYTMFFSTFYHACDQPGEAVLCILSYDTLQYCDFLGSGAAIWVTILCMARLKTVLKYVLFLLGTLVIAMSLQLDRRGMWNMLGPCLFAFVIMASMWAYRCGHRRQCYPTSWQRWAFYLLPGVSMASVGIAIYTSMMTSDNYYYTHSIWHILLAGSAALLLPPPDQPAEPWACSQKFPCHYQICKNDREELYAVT
# Sequence of UniProt Q7Z6J8 (Q7Z6J8 whole entry, looked up): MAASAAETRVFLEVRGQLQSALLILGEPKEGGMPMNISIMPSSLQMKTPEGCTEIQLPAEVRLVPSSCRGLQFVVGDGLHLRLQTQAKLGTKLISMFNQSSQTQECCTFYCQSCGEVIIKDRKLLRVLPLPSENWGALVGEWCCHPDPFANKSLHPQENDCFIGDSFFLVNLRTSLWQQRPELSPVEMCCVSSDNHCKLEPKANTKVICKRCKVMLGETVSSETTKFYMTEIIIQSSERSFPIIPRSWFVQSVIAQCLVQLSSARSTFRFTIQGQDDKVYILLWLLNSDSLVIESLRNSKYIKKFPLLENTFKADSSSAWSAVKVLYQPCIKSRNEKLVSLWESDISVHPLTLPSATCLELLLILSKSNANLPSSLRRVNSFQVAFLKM
# Sequence of UniProt P98170 (P98170 whole entry, looked up): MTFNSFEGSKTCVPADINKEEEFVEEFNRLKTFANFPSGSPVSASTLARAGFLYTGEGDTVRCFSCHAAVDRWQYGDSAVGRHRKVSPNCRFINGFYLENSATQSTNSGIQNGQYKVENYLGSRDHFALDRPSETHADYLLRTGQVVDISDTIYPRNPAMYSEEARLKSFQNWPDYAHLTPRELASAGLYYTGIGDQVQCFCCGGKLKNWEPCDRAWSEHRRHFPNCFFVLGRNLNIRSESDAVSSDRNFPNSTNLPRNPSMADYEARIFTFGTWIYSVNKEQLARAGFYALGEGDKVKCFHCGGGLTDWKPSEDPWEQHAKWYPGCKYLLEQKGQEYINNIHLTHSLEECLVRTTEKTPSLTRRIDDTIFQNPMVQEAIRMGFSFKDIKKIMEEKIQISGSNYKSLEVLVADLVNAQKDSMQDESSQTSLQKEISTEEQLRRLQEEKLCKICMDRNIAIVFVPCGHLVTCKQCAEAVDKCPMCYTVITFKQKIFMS
Target,log2 fold change [1],log2 fold change [2],log2 fold change [3],log2 fold change [4],log2 fold change [5],log2 fold change [6],log2 fold change [7],log2 fold change [8],log2 fold change [9],log2 fold change [10],log2 fold change [11],log2 fold change [12],log2 fold change [13],log2 fold change [14],log2 fold change [15],log2 fold change [16],log2 fold change [17],log2 fold change [18],log2 fold change [19],log2 fold change [20]
TNPO2 (UniProt O14787),0.066,-0.055,-0.188,0.03,0.013,-0.188,-0.051,0.054,0.133,-0.079,-0.022,-0.005,0.065,-0.194,-0.071,-0.069,0.027,-0.038,-0.048,-0.076
WASHC5 (UniProt Q12768),0.007,-0.02,-0.042,0.047,0.062,-0.032,0.045,-0.009,0.033,-0.033,-0.059,-0.017,0.043,0.034,-0.088,0.083,0.044,-0.021,-0.024,-0.05
XIAP (UniProt P98170),-0.149,-0.119,-0.108,0.002,-0.033,-0.12,0.107,-0.075,0.081,0.033,–,0.046,0.008,0.009,0.089,0.085,0.115,0,-0.01,0.054
VPS72 isoform 2 (UniProt Q15906),-0.094,0.004,0.042,-0.011,-0.021,-0.016,0.28,-0.082,-0.053,-0.019,–,0.084,-0.008,0.062,-0.066,-0.047,0.033,-0.094,0.012,–
UTP3 (UniProt Q9NQZ2),0.232,-0.1,0.173,0.067,0.094,0.104,0.238,-0.106,0.23,0.051,-0.058,0.368,0.125,0.26,-0.09,-0.074,–,-0.067,0.204,-0.06
UBE3D (UniProt Q7Z6J8),0.027,-0.007,-0.059,-0.043,-0.058,-0.003,0.161,-0.064,0.005,-0.108,-0.005,0.08,-0.033,-0.009,-0.088,-0.022,0.035,0.009,-0.069,0.139
UBAP2L isoform 5 (UniProt Q14157),0.017,0.013,0.038,-0.006,-0.096,0.009,0.018,-0.006,-0.018,0.015,-0.026,-0.014,-0.03,-0.047,-0.034,0,-0.019,0.012,0,-0.015
UBXN10 (UniProt Q96LJ8),0.111,0.122,-0.021,0.036,-0.152,0.254,-0.05,-0.049,-0.074,0.014,0.059,0.038,-0.049,–,0.016,-0.071,-0.079,-0.11,0.097,-0.008
TMEM219 (UniProt Q86XT9),0.261,0.03,-0.12,-0.059,-0.016,-0.185,–,0.176,–,-0.093,–,-0.065,-0.181,-0.017,–,-0.011,-0.029,–,0.058,-0.277
TRIP10 (UniProt Q15642),0.036,-0.014,-0.011,0,0.027,-0.029,0.006,0.046,0.038,-0.005,0.054,0.01,-0.007,-0.061,-0.026,0.083,-0.014,-0.04,0.021,0.033
TMEM8A (UniProt Q9HCN3),0.059,-0.099,-0.009,0.108,-0.042,-0.039,0.004,0.02,0.037,-0.191,–,0.188,-0.093,–,-0.153,-0.008,-0.038,0.085,0.065,0.121
TUBA4A (UniProt C9JJQ8),-0.148,-0.084,-0.191,0.147,–,-0.215,0.186,0.131,0.078,-0.055,0.083,0.016,-0.041,–,–,0.052,–,–,0.018,–
WARS1 (UniProt G3V227),0.003,–,-0.065,-0.053,–,-0.001,–,0.021,–,0.3,–,–,0.086,-0.047,–,–,–,–,–,–
XRCC1 (UniProt P18887),0.008,-0.264,-0.029,0.055,0.05,–,–,0.148,–,–,-0.129,0.088,-0.018,-0.045,–,–,–,–,–,-0.065
UBAP2L (UniProt F8W726),–,–,–,-0.039,-0.05,–,-0.006,–,-0.021,–,–,–,–,–,-0.074,-0.069,-0.012,-0.084,0.067,0.078
VWA3B isoform 6 (UniProt Q502W6),0.042,–,0.079,-0.018,0.017,0.039,-0.448,-0.076,0.095,-0.04,-0.156,–,-0.083,-0.41,-0.081,-0.272,0.008,-0.022,0.079,0.118
TVP23C (UniProt Q96ET8),0.025,–,-0.135,0,0.042,0.039,-0.205,0.015,0.129,0.067,–,–,-0.006,-0.124,0.007,-0.024,–,0.235,-0.14,-0.029
UTP20 (UniProt O75691),–,–,–,-0.028,-0.051,–,–,–,–,–,–,–,–,–,–,-0.087,–,–,0.076,–
WARS1 (UniProt G3V3P2),–,0.336,–,–,–,–,–,–,–,–,–,0.087,–,–,–,–,–,–,–,–
UBXN8 (UniProt O00124),-0.054,0.027,0.102,-0.144,–,0.065,-0.568 (active),-0.112,0.094,-0.095,–,0.069,-0.028,-0.116,–,-0.035,–,–,0.023,-0.002
